A selection: hits, their analogues and other compounds. The true share with any hit is near 5.9%.
rTrxR1 inhibitor – blocks rat thioredoxin reductase 1; O89049; AID 588453; Potency, µM (titrated, usually from 114 µM), for the others: at the highest dose activity change, negative = inhibition, hits mostly inhibitors; 390,000 tested, 1% active; recombinant rTrxR1, NADPH fluorescence consumption, selenite substrate; note: potency is the fitted concentration of half-maximal effect; nearly all actives have a fitted effect of over 65% in size
Target sequence (O89049 whole entry, looked up): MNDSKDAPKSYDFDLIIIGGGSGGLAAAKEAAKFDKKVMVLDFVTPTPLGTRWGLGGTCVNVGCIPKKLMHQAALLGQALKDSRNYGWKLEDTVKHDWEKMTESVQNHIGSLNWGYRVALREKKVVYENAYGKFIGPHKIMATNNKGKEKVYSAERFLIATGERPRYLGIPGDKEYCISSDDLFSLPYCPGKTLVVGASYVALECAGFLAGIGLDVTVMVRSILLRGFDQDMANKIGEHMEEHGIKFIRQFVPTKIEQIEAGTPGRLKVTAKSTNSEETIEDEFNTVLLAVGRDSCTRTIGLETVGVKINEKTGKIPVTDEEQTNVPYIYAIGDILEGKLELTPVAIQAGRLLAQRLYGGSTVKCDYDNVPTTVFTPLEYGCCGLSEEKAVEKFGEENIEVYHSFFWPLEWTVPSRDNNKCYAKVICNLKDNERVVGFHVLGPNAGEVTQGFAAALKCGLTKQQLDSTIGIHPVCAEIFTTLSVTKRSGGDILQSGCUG
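Rat TrxR1 (90 nM in the dispensed reagent) was pre-reduced with 400 uM NADPH for 5 min at room temperature, then incubated with compound for 15 min. After 400 uM selenite was added, NADPH fluorescence (Ex 340/Em 450 nm) was followed for 8 min.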
TrxR1 substrate – rat thioredoxin reductase 1 substrate activity. O89049. purified TrxR1 substrate turnover, NADPH consumption readout. Potency, µM (top dose mostly 114 µM), for the others: top-dose activity change, negative = substrate turnover. 390,000 tested, 0.01% active; note: potency is the fitted concentration of half-maximal effect; nearly all actives have a fitted effect of over 50% in size
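Rat TrxR1, dispensed at 90 nM, was prereduced with 400 uM NADPH (final) for 5 min at ~22 deg C, then incubated with compound 15 min before 400 uM selenite. A first-read NADPH fluorescence drop versus no-compound background flagged substrates.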
Coupling enz – inhibits coupling enzyme system, counter-screen for aldolase hits; coupling enzyme system counterscreen, AmpLite Red fluorescence; activity change, negative = inhibition, % at 58.2 µM, hits read low; 290,000 tested, 0.67% active; AID 2472; in the data active = activity change below about -30%
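Counterscreen lacking aldolase: glyceraldehyde-3-phosphate coupling-enzyme reagent preincubated 10 min at RT with compound (at 57.5 uM final), then substrate/coupling system with AmpLite Red added; fluorescence read at 525/598 nm after 20 min RT.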
RORgamma inh – blocks mouse ROR gamma transcriptional activity. P51450. Potency, µM (highest dose often 53.6 µM), for the others: top-dose activity change, negative = inhibition, most hits filed as inhibitors. Drosophila S2 Gal4-RORgamma UAS-luciferase reporter, 20 h. 310,000 tested, 5.4% active. AID 2551; note: potency is the fitted concentration of half-maximal effect; nearly all actives have a fitted effect of over 60% in size
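Compounds are pin-transferred onto Drosophila Schneider cells expressing a copper-inducible Gal4–ROR gamma transactivation domain fusion. After 1 hr, copper sulfate is added to 700 uM final; luciferase is read 20 hr later.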
GALK inhibitor – inhibitors of human galactokinase | P51570 | Potency, µM (highest dose often 57.5 µM), without a hit: at the highest dose activity change, negative = inhibition, hits mostly inhibitors | Purified GALK, Kinase-Glo residual ATP luminescence | 270,000 tested, 0.007% active; note: potency is the fitted concentration of half-maximal effect
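5 nM enzyme, 35 uM ATP, 100 uM galactose, 20 mM HEPES pH8.0, 5 mM MgCl2; 1 h RT; residual ATP by Kinase-Glo Plus luminescence, qHTS format.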
VP16 counter – inhibits Gal4-VP16 luciferase reporter, ROR gamma counter-screen; 310,000 tested, 3.5% active; Potency, µM (highest dose often 53.6 µM), for inactives: at the top dose activity, negative = inhibition, usual class: inhibitors; Drosophila S2 Gal4-VP16 UAS-luciferase, luminescence, 20 h;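 note: Gal4-VP16 expression switched on by copper sulfate through the metallothionein promoter; potency is the fitted concentration of half-maximal effect; nearly all actives have a fitted effect of over 50% in size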
The depositor's hits bear a star; ? = inconclusive; · = not tested or not shown; ! = repeats disagree; [ ] = remark or other dose. Unless noted, calls come from the whole dose curve; as a rule, active = well fitted curve in the direction sought with a large enough effect; inconclusive = small, poorly fitted or top-dose-only effect, or another doubt; inactive = no such curve, though single readings can be large; an effect the other way counts as inactive or inconclusive. % is set by controls: 0 for no effect and ±100 for the full control effect.

SMILES	rTrxR1 inhibitor	TrxR1 substrate	Coupling enz	RORgamma inh	GALK inhibitor	VP16 counter
CN1CCN(NC(=S)NC2CCCC2)CC1	11%	6%	2	0%	0%	-15%
Cc1cc(O)ccc1N=Cc1c(C(F)(F)F)[nH][nH]c1=O	2%	-13%	-22	11µM*	2%	?
O=C(O)/C=C/C(=O)Nc1cccnc1	13%[57.1 µM]	-16%[57.1 µM]	-1	-8%	·	?
CC(C)[C@H](NC(=O)Nc1cccc(Br)c1)C(=O)O	33%	3%	11	-7%	0%	-8%
O=C(O)c1cc(-c2c[nH]c3ccccc23)nc2cc3ccccc3cc12	·	·	-10	5µM*	-1%	-19%
COc1cccc2cc(C(C)N(CCCN3CCOCC3)C(=S)Nc3cccc(C)c3C)oc12 (stereo not drawn)	-16%	-8%	0	11µM*	-4%	-8%[10 µM]
CCOC(=O)c1cc2c(=O)n3ccccc3nc2n(Cc2ccco2)c1=NC(=O)c1ccc(Br)cc1	?	232%	·	·	·	·
CCCCCOC(=O)NCC(O)c1ccccc1 (stereo not drawn)	-4%	-8%	2	?	-1%	1%
Cc1cccc(CC2SC(N)=NC2=O)c1 (stereo not drawn)	5%[57.1 µM]	6%[57.1 µM]	-2	-2%	2%	-2%
CN(C(=O)c1c[nH]c(=O)cc1C(F)(F)F)c1ccc(Cl)cc1	16%	7%	3	28%	0%	5%
Cc1c(Cl)c(-c2n[nH]c(=S)n2CC(C)C)nn1C	?	-4%	-3	13µM*	·	?
O=[N+]([O-])c1ccc(SNc2ccccc2)c([N+](=O)[O-])c1	16%[11.4 µM]	6%[11.4 µM]	·	·	·	·
COc1cccc([C@@H]2Oc3ccc(OC)cc3/C(=N/OC[C@@H](C)[C@H](OCc3ccccc3)C(C)C)[C@@H]2O)c1	·	·	0	23%[10 µM]	·	-2%[10 µM]
Cc1c(Cl)cccc1NC(=O)Cc1cccs1	13%	2%	2	-7%	0%	-3%
CC(C)(C)OC(=O)N1CCC(c2c(C(=O)N3CCN(Cc4ccccc4)CC3)cnn2-c2ccc(Cl)cc2)CC1	4%	-12%	·	·	·	·
Cc1ccc(-c2cc(C(=O)n3cnc4ccccc43)c3ccccc3n2)cc1C	15%[57.1 µM]	26%[57.1 µM]	1	10µM*	-3%	13µM*
COc1cc(/C=C(\C#N)C(=O)NCC2CCCO2)cc(OC)c1OC (stereo not drawn)	?	-9%	-5	-26%	1%	2%
O=C(NCC(=O)N(c1ccc(F)cc1)C(C(=O)NC1CCCC1)c1cccnc1)c1cccs1 (stereo not drawn)	21%	2%	1	6%	-1%	-8%
CC(C)COc1ccc(-c2nn(-c3ccccc3)cc2C(=O)Nc2nccs2)cc1	33%	13%	-7	2.5µM*	0%	4.5µM*
CCCN1CCN(C(=S)Nc2ccc(SC(F)F)cc2)CC1	11%	-1%	0	-45%	-2%	21%
CCn1ncc(C2=NOC(C(=O)Nc3ccc(C)cc3)C2)c1C (stereo not drawn)	6%[57.1 µM]	-3%[57.1 µM]	-2	22%	-3%	-10%
O=C(Nc1ccc(Cl)c(S(=O)(=O)N2CCOCC2)c1)c1ccncc1	-8%[2.29 µM]	12%[57.1 µM]	·	·	·	·
Cc1ccc2cc(C3CC(c4ccco4)=NN3S(C)(=O)=O)c(Cl)nc2c1 (stereo not drawn)	79µM*	-4%	0	36%	-1%	4%
Cc1cccc(/C(N)=N/OC(=O)c2ccc3c(c2)OCO3)c1	7%	3%	0	10µM*	15%	?
CCc1cc(=O)oc2cc(OCC(=O)NC3CC(C)(C)NC(C)(C)C3)ccc12	19%	35%	·	-10%	5%	-8%
SMILES	rTrxR1 inhibitor	TrxR1 substrate	Coupling enz	RORgamma inh	GALK inhibitor	VP16 counter
CCOc1ccccc1-n1c(CN2CCN(C(=O)c3ccco3)CC2)nc2ccccc2c1=O	20µM*	10%	0	-29%	-2%	7%
Cc1ccc(S(=O)(=O)CC(=O)Nc2nnc(C(C)C)s2)cc1	14%	0%	-10	18%	-2%	2%
CCOC(=O)C1Nc2ccccc2C2C(O)C(O)CC12 (stereo not drawn)	18µM*	-4%	·	·	·	·
Oc1ccccc1-c1cc(-c2cccc(F)c2)n[nH]1	?	3%	0	?	3%	?
O=C(/C=C\Nc1cccc(F)c1)c1ccc2c(c1)OCO2	-4%	-8%	2	?	5%	10µM*
CCCCn1c(SC(C)C(N)=O)nc2cc(C(=O)OC)ccc2c1=O (stereo not drawn)	-4%	39%	3	14µM*	-1%	-14%
C=CCN1C=C2C(=O)C(C)(OC(=O)CCC(=O)OC)C(=O)C(Br)=C2C=C1c1ccc(OC)cc1 (stereo not drawn)	6%[57.1 µM]	-10%	-41*!	13%	-2%	-4%
CCOC(=O)c1cc(-c2ccccc2)sc1NC(=O)C(C)(C)C	3%	23%	3	1%	1%	-7%
Cc1ccc(-c2cc(C(F)F)nc(S(C)(=O)=O)n2)cc1	-16%	36%	3	10µM*	10%	?
COCCN(C(=O)COC(=O)/C=C/c1nc2ccccc2s1)c1c(N)n(Cc2ccccc2)c(=O)[nH]c1=O	?	-5%[57.1 µM]	·	·	·	·
CC(C)CN(CC(C)C)C(=O)c1cc2c(=O)n3ccccc3nc2s1	2%[57.1 µM]	32%[57.1 µM]	2	3%	·	-4%
Cc1ccc(C(=O)Nc2ccccc2C(=O)NCc2ccco2)cc1	-24%[11.4 µM]	1%[11.4 µM]	·	·	·	·
O=C(Cc1ccccc1)Nc1sc2c(c1C(=O)Nc1ccc(Br)cc1)CCCC2	35%	20%	·	·	·	·
Cc1ccc(C)c(CN2CCNC2=O)c1	10%	-4%	-3	4%	2%	0%
Cc1nn(C)cc1S(=O)(=O)N1CCN(Cc2ccccc2Cl)CC1	12%[57.1 µM]	9%	12	2%	11%	-20%
CCCc1cc(=O)oc2c(CN(CC)CC)c(O)c(Cl)cc12	18µM*	953%	0	-3%	-1%	-4%
C=CCOc1ccc(C2NC(=S)NC(c3ccccc3)=C2C(C)=O)cc1OC (stereo not drawn)	?	?	3	14µM*	1%	-4%
CC(C)CCNC(=O)c1cc2c(=O)n3ccccc3nc2s1	45µM*	106%	-1	15%	1%	6%
Cc1ccc2c(Cl)cc(Cl)c(OCC(=O)NC3CCS(=O)(=O)C3)c2n1 (stereo not drawn)	-22%	-6%	0	8.9µM*	-2%	11µM*
